Data on 39 sequences can be found in the OligoGym collection.
Further: reference of the scale not given here.

One test addresses TSC22D2. The experiment in a line: pooled miR-30 sensor sort-seq; sequence = guide strand. As to conditions: shRNA.
In the case of TAGCTGTGACACAGCAGTCAAG, the sensor-assay potency score (higher = more potent) is -1.48.
Same read-out and setting: the value for TTTTCTTCTAGTATCGTCGACT was -0.0154; that for TTAACAGTGCATTTTCTCGTTC was -0.691.
On the same count and under the same terms, under TAGTATCGTCGACTTGCCCGAC stands -0.774; under TCAACAGGAATAGCTATGCTGA, -0.503; under TAGTATTCCATACACGTCCATC, -1.07.
The same measure, in the same setting: the value for TTTAACAGTGCATTTTCTCGTT was 0.0173.
On to TCTTCTAGTATCGTCGACTTGC, for which the sensor-assay potency score (higher = more potent) was 0.0712.
Still for that read-out and setting: under AAAACTTCCACTTCTTCTCTTA stands 0.265; under TTCTCTTACTGCATACATCAAA, -0.826; under TAAAACTTCCACTTCTTCTCTT, 0.683.
TATTCCATACACGTCCATCGGC showed a sensor-assay potency score (higher = more potent) of -0.556.

In a further test the target is TSC22D3. Described as above. As to conditions: shRNA.
Sequence ATTGAGGTTCTCAAAGACCAGC had a sensor-assay potency score (higher = more potent) of -1.14.
Regarding TTCTTCTCCACCAGCTCTCGGA, the sensor-assay potency score (higher = more potent) is -1.12.
On the same count and under the same terms, the value for TTCTTCACCAGATCCATGGCCT was 0.0668; that for TTGTTGTCTATGGCCACCACGC was -1.5.
Still for that read-out and setting: the value for TTGTCTATGGCCACCACGCTGG was -0.721.
For the sequence AACTTCTCCAGCTGCTCTGGGC, the sensor-assay potency score (higher = more potent) is -1.22.
As to TTATGCTGTTGAGCTTGTCGGT, the sensor-assay potency score (higher = more potent) was -0.79.
TGAGCTTGTCGGTATTGAGGTT returned a sensor-assay potency score (higher = more potent) of -0.394.
The same measure, in the same setting: under TCGTTGATCAGGTAGCAGGGGT stands -0.312; under TTGAGCTTGTCGGTATTGAGGT, -0.00573; under TTCAGGGCTCAGACAGGACTGG, -0.708.
As for ATGCTGTTGAGCTTGTCGGTAT, the sensor-assay potency score (higher = more potent) is -1.17.
In turn, TTGCCAGGGTCTTCAACAGGGT displayed a sensor-assay potency score (higher = more potent) of -0.965.
On the same count and under the same terms, under TCGATCTTGTTGTCTATGGCCA stands -0.64; under TGTTCTCACGCTCTAGCTGGGA, -0.875; under TATGCTGTTGAGCTTGTCGGTA, -0.561.
The same measure, in the same setting: the value for TTCTTCATAGGAACAGTCGTTG was -0.524.
The same measure, in the same setting: under TTGTCGGTATTGAGGTTCTCAA stands -1.48.
In turn, TAGGACATCTCTTGGCACCAGC displayed a sensor-assay potency score (higher = more potent) of -0.981.
On to TTCGATCTTGTTGTCTATGGCC, for which the sensor-assay potency score (higher = more potent) amounted to 0.125.
ATGGTCTGGTCGATGTTGCGGT displayed a sensor-assay potency score (higher = more potent) of -0.997.
Same read-out and setting: under TAGCTGGGAGTTCTTCTCCACC stands -1.58; under TCTCTCACAGCATACATCAGAT, -0.863.
Regarding TTGTTGTTCTCCCCGCTGCTGC, the sensor-assay potency score (higher = more potent) is -1.15.

In a further test the target is TSEN34. The description is as above. The following applies: shRNA.
Sequence TCGGGCATCAGCAGCAGCGGGA came in with a sensor-assay potency score (higher = more potent) of -1.31.
The same measure, in the same setting: under TTTCTGCTTCTTAGCAGCCTGG stands -1.47.
Take TAGACCAGGAAGTCACCTCCGA: the sensor-assay potency score (higher = more potent) was determined as 0.0618.
